Rows were chosen to be rich in hits. Some 4.9% of all compounds tested hit in one or more screens of this group.
Mdm2 MdmX PPI: human Mdm2/MdmX binding inhibition | O15151+Q00987 | SaOS-2 split-luciferase Mdm2/MdmX complementation, luminescence | inhibition, % at 8 µM | 3% of 330,000 active;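 active = inhibition of at least 50% at 8 µM in the primary screen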
Target sequence (O15151 whole entry, looked up): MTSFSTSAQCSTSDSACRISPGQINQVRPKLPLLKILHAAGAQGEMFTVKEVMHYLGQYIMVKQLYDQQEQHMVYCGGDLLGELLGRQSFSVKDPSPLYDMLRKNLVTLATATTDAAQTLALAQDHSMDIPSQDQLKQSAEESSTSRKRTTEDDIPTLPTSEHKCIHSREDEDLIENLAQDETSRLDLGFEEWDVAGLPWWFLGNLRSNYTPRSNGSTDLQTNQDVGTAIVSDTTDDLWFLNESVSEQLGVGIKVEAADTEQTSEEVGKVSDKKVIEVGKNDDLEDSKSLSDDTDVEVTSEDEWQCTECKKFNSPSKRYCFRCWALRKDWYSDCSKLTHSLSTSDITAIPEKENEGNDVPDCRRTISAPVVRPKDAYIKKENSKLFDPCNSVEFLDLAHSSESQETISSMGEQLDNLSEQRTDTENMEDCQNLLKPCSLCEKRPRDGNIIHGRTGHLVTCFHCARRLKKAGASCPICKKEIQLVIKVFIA
Target sequence (Q00987 whole entry, looked up): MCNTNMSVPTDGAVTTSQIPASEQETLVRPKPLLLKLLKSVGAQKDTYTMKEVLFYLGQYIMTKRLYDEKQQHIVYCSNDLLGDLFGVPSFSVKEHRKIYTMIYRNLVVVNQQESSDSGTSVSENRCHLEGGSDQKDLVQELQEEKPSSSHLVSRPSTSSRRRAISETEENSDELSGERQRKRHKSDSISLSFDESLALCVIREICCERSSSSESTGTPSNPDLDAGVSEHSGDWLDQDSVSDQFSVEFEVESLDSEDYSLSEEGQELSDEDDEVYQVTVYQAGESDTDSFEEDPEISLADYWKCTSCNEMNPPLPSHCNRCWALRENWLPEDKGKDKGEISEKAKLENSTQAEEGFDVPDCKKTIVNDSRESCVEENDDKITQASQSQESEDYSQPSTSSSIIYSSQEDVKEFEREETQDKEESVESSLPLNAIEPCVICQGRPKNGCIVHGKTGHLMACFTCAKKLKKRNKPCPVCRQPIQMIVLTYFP
Calb FLC: C. albicans growth modulation with fluconazole; C. albicans CaCi-2 (fluconazole-resistant clinical isolate) + fluconazole, Alamar Blue growth, 48 h; growth inhibition, % (test concentration not listed); 0.57% of 300,000 active; AID 1979;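 active = growth inhibition above about 58% in most replicates, limit read from the data, passing the limit was not always enough; inconclusive = exactly half the replicates above a set limit; inactive = most replicates below a set limit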;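 note: all wells also contain fluconazole at 8 µg/ml as a sub-toxic cotreatment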
Beta cell apopt: beta cell apoptosis inhibition; 0.8% of 300,000 active; INS-1E cytokine-induced death, ATP luminescence, 48 h; percent of positive-control rescue, neutral wells zero; AID 435005; protection from apoptosis, % (no concentration beside the values);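 active = Every replicate reaches about 75%, or at least half do and their mean reaches it too, limit read from the data; inconclusive = At least half of replicates reach the limit but their mean does not; inactive = Under half of replicates reach the limit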;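 note: higher means more ATP so stronger rescue from cytokine killing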
PP5 inh: inhibitors of human protein phosphatase 5 (PP5); P53041; purified PP5c, OMFP substrate fluorescence; inhibition, % at 6.7 µM; 0.18% of 320,000 active;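 active = inhibition above the campaign's mean inhibition across all tested compounds plus 3 SD, cut at about 9.5% in these data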
CSC inhib: cancer stem cell inhibition; cancer stem cell-like cells viability, luminescence; inhibition, % at 7.5 µM; 1.1% of 300,000 active; in the data active = inhibition above about 75%; inconclusive = no clear call, values can overlap the other calls; tested in HMLE shEcad cells
PP1 inh: blocks human PP1-alpha phosphatase, a PP5 counter-screen. P62136. purified PP1alpha, OMFP fluorescence. inhibition, % at 6.7 µM. 0.9% of 320,000 active. AID 2235;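 active = inhibition above the mean inhibition of all tested compounds plus 3 SD, computed separately for each screening campaign, cut at about 15% in these data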
PP1 confirm: confirmation of human PP1 phosphatase inhibitors; purified PP1alpha, OMFP substrate fluorescence; inhibition, % at 6.7 µM; 52% of 1,900 active; shares compounds with PP1 inh;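 active = mean PP1 inhibition above a set limit taken from the earlier primary screen, cut at about 15% in these data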
PP5 counter: counter-screen for PP1 inhibitors: human PP5 phosphatase inhibition; shares compounds with PP1 inh; purified PP5c, OMFP fluorescence; inhibition, % at 6.7 µM; 4% of 1,900 active;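 active = mean PP5 inhibition over triplicate wells above about 9.5% taken from the earlier PP1 screen, limit read from the data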
Of the large screens only hits and unclear results are named; the others gave an inactive call (follow-up assays come after a bar, where shown).

CCN(c1ccccc1)S(=O)(=O)c1ccc(C(=O)Nc2nnc(C3CC3)o2)cc1	Calb FLC 79, PP1 inh 31 | PP1 confirm 29 | PP5 counter inactive
O=C(Nc1ccccc1Oc1cccnc1)C1CCCN(Cc2ccc(F)cc2)C1 (stereo not drawn)	PP1 inh 50 | PP1 confirm inactive | PP5 counter inactive
CCOC(=O)C1CCCN(C(=O)CCc2nnc(-c3ccc(C(C)=O)s3)o2)C1 (stereo not drawn)	none (no result: CSC inhib)
O=C(N/N=C/c1c(O)n(-c2ccccc2Cl)c(=O)c2ccccc12)C1COc2ccccc2O1 (stereo not drawn)	PP1 inh 19 | PP1 confirm 23 | PP5 counter inactive
COc1ccc(NC(=O)CCCOc2ccc(Cl)c(C)c2)cc1S(=O)(=O)N1CCOCC1	none (no result: Calb FLC, PP5 inh, PP1 inh)
c1ccc2cc(OCCCn3ccnc3)ccc2c1	none
Clc1ccc(C(Cn2ccnc2)OCc2c(Cl)cccc2Cl)c(Cl)c1 (stereo not drawn)	PP1 inh 26 (no result: Calb FLC) | PP1 confirm 18 | PP5 counter inactive
CCOC(=O)CC(NC(=O)c1ccc(C)cc1)c1ccc(OC)cc1 (stereo not drawn)	none
O=C(N/N=C/c1cccs1)c1[nH]ncc1Br	none (no result: PP5 inh, PP1 inh)
O=C(/C=C/c1ccccc1Cl)Nc1ccccc1	none
O=C(O)Cn1c(O)c(C2=c3ccccc3=NC2=O)sc1=O	none
Cc1nc(SCC(=O)Nc2ccc3c(c2)OCCO3)c2oc3ccccc3c2n1	none
COc1cc(/C=C2\SC(=S)NC2=O)ccc1OS(=O)(=O)c1ccccc1	Beta cell apopt 113, CSC inhib 97, PP1 inh 19 | PP1 confirm 21 | PP5 counter inactive
CCN(c1ccccc1)S(=O)(=O)c1ccc(C(=O)Nc2nnc(CSC)o2)cc1	PP1 inh 38 | PP1 confirm 28 | PP5 counter inactive
O=C1NC(=O)/C(=C\c2ccc(OCc3cccc([N+](=O)[O-])c3)cc2)N1	Calb FLC inconclusive, PP1 inh 43 | PP1 confirm 20 | PP5 counter inactive
COc1ccc(-c2csc3nc(C)n(-n4cccc4)c(=O)c23)cc1OC	none
COc1ccc(S(=O)(=O)N2CCCCC2)cc1NC(=O)c1ccc([N+](=O)[O-])o1	none
CN(Cc1ccc2c(c1)OCCO2)C(=O)CSc1ncnc2sccc12	none (no result: Calb FLC, PP5 inh, PP1 inh)
CCOc1ncccc1C(=O)N1CCN(S(=O)(=O)c2ccc3c(c2)OCCO3)CC1	none (no result: Calb FLC)
N#Cc1c(-c2ccc(Cl)cc2)cc(-c2cccs2)nc1SCC(=O)O	PP1 inh 47 (no result: Beta cell apopt, CSC inhib) | PP1 confirm 49 | PP5 counter inactive
CCc1ccc2[nH]c3nc(SCCN4CCOCC4)nnc3c2c1	none
COc1ccc(NS(=O)(=O)c2ccc3c(c2)[C@H]2C=CC[C@H]2[C@@H](c2ccc(C(=O)O)cc2)N3)cc1	PP1 inh 19 (no result: Beta cell apopt) | PP1 confirm inactive | PP5 counter inactive
O=C(/C=C/c1ccco1)Nc1cc(Cl)ccc1C(=O)O	none
COc1ccc(/C=N/Nc2nc(C(=O)O)cs2)cc1	PP1 inh 20 | PP1 confirm inactive | PP5 counter inactive
COc1ccc(/C=C2\SC(=S)N(CCCC(=O)Nc3cc(C)on3)C2=O)cc1OC	none
COC/C=C/C1=CC2=CC(=O)C(C)(OC(=O)c3cnc4ccccc4n3)C(=O)C2=CN1Cc1ccc(OC)cc1 (stereo not drawn)	PP1 inh 18 | PP1 confirm inactive | PP5 counter 11
c1ccc(Nc2nc(-c3ccccn3)cs2)cc1	Calb FLC inconclusive, PP1 inh 50 | PP1 confirm 46 | PP5 counter inactive
CCn1c(SCC(=O)Nc2oc(-c3ccccc3)c(-c3ccccc3)c2C#N)nnc1-c1ccco1	PP1 inh 18 | PP1 confirm inactive | PP5 counter inactive
CCN(CCO)c1nc(SC)nc2c1sc1nc(-c3ccco3)c3c(c12)CCC3	PP1 inh 19 (no result: CSC inhib) | PP1 confirm 28 | PP5 counter inactive
COc1ccc(S(=O)(=O)c2c(N)n(Cc3ccco3)c3nc4ccccc4nc23)cc1	PP1 inh 19 | PP1 confirm inactive | PP5 counter inactive
O=C(CN1C(=O)c2ccccc2S1(=O)=O)Nc1ncccn1	none
CCN(CC)S(=O)(=O)c1ccc(C(=O)Nc2nnc(NC(=S)Nc3ccccc3)s2)cc1	PP1 inh 43 | PP1 confirm 29 | PP5 counter inactive
NC(=O)c1ccc(Cn2c(C(=O)c3ccc(Cl)cc3)c3ccccc3[n+]2[O-])cc1	none (no result: Calb FLC)
CC(=O)Nc1cccc(C(=O)/C=C/c2ccc[nH]2)c1	none
CCCCN(C)S(=O)(=O)c1ccc(C(=O)Nc2nnc(-c3cccs3)o2)cc1	Calb FLC 84, CSC inhib 111, PP1 inh 33 | PP1 confirm 20 | PP5 counter inactive
COc1ccc2cc(Br)ccc2c1CC(=O)NCCCN1CCOCC1	none
Cc1ccc(C2N(C)C(=O)c3ccccc3N2C)cc1 (stereo not drawn)	none (no result: PP5 inh, PP1 inh)
CN([C@@H](Cc1ccc(OS(=O)(=O)c2cccc3cnccc23)cc1)C(=O)N1CCN(c2ccccc2)CC1)S(=O)(=O)c1cccc2cnccc12	PP1 inh 29 (no result: Beta cell apopt) | PP1 confirm 20 | PP5 counter inactive
Cc1cccc(N2CCN(C(=O)CC(NC(=O)c3ccccc3)c3ccccc3)CC2C)c1 (stereo not drawn)	PP1 inh 20 | PP1 confirm inactive | PP5 counter inactive
Cc1cc(C(=O)CSc2nn(-c3ccccc3)c(=S)s2)c(C)n1Cc1ccco1	PP1 inh 20 | PP1 confirm inactive | PP5 counter inactive
On1c2c(c3c4nonc4ccc31)CCCC2	none
COc1ccc(Cl)cc1C(=O)OCC(=O)c1ccc[nH]1	none (no result: Calb FLC, CSC inhib)
COc1ccc(/C=C2\SC(=S)N(CCCC(=O)N3CCOCC3)C2=O)cc1	none
Cc1cc(C(=O)Cn2nc(C(=O)O)c3ccccc3c2=O)c(C)n1CCc1ccc(F)cc1	PP1 inh 24 | PP1 confirm 22 | PP5 counter inactive
Cc1nc(C(=O)O)cc2c1[nH]c1ccccc12	none
COc1ccc(Nc2nc(Nc3ccc(OC)cc3)nc(-n3[nH]c(=O)c(C)c3C)n2)cc1	PP1 inh 23 | PP1 confirm 23 | PP5 counter inactive
O=C(N=C1N=C2C=CC=CN2Cc2ccccc21)c1ccc(S(=O)(=O)N2CCOCC2)cc1	none
Cc1c(Cl)cccc1NS(=O)(=O)c1ccc2c(c1)C1C=CCC1C(c1ccc(C(=O)O)cc1)N2 (stereo not drawn)	PP1 inh 25 (no result: Calb FLC) | PP1 confirm 18 | PP5 counter inactive
COc1cc(C(=O)NCc2nnc(SCC(=O)N3CCOCC3)o2)cc(OC)c1OC	none
